Experimental data: PubChem BioAssay (NCI)
“And” between values parts separate entries of the source, which are not always exact repeats. Equal entries are not always repeated. About 83,000 compounds went through this panel and 20% of them were active in at least one assay; those are over-represented in the sample as a whole.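 In brief: 96-well plates, 48 h treatment, single concentration, percent growth endpoint.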 Unmarked numbers belong to inactive results. Rule for the calls: active = growth percent below 10; inactive = the rest.

system: MDA-MB-468 breast; experiment: NCI-60 one-dose screen, 48 h (100 = growth as untreated, 0 = no growth, -100 = all killed); details: 10 µM unless noted

Row | SMILES | growth
1 | O=S(=O)(Nc1ccccc1)C1CCCCC1 | 110% and 107%
2 | Nc1c(C(=O)Nc2ccncc2)sc2nc3c(cc12)CCCCCC3 | 87.8%
3 | c1cc(NCCCCN2CCOCC2)c2ccc3c(ccc4c(NCCN5CCOCC5)ccnc43)c2n1 | 75.8%
